Compound activity from PubChem BioAssay.
Compounds with a hit are over-represented: about 7.9% of the library has one in this group of screens.
MCF10A rereplic = DNA re-replication induction in MCF 10a cells | MCF 10A DNA re-replication, Hoechst nuclear intensity, 48 h | Potency, µM (highest dose often 46.1 µM), inactives show at the highest dose activity, positive = re-replication, most hits filed as activators | 350,000 tested, 2.9% active; note: % of control where 0% means no effect; nearly all actives have a fitted effect of over 50% in size
KB-3-1 tox = KB-3-1 parental cell cytotoxicity. KB-3-1 viability, CellTiter-Glo ATP luminescence, 72 h. Potency, µM (top dose mostly 46.1 µM), most hits filed as cytotoxic. 400,000 tested, 1.4% active. AID 1347075; note: % is set by controls: 0 for no effect and ±100 for the full control effect; nearly all actives have a fitted effect of over 60% in size
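Luminescent ATP read-out (CellTiter-Glo) measures survival of drug-naive KB-3-1 cells after 72 h compound exposure at 37 °C. Titration series was screened from lowest to highest concentration, with DMSO vehicle plates as background controls.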
HT1080 IDH1KD tx = HT-1080 IDH1 knockdown cell toxicity (counter line). Potency, µM (doses to about 46.1 µM), for the others: top-dose activity, negative = toxicity, usual class: cytotoxic. 360,000 tested, 2% active. AID 686971. HT-1080 IDH1 knockdown viability, ATP luminescence, 48 h;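 note: 0% = DMSO wells and -100% = cell-free medium wells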
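Using the IDH1-knockdown HT-1080 line run in the same batch and compound series as the NT line, viability after 48 h at 37 °C was determined by CellTiter-Glo luminescence and expressed as % activity.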
SW480 rerep = induces DNA re-replication in SW480 colon adenocarcinoma cells. 340,000 tested, 1.8% active. SW480 DNA re-replication, Hoechst DNA content imaging, 48 h. Potency, µM (top dose mostly 46.1 µM), without a hit: at the highest dose re-replication activation, most hits filed as activators; note: % of control where 0% means no effect; nearly all actives have a fitted effect of over 55% in size
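SW480 cells exposed to compounds for 48 hr at 37 C, 5% CO2, then Hoechst-stained 40 min. Nuclear DNA content imaged by fluorescence scanning (405 nm excitation, 500-530 nm emission); re-replication scored as increased high-intensity nuclei.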
KB-V1 cytotox = KB-V1 MDR subline cytotoxicity. Potency, µM (top dose mostly 46.1 µM), actives largely listed as cytotoxic. 400,000 tested, 3.4% active. KB-V1 MDR cells viability, CellTiter-Glo, 72 h; note: % is set by controls: 0 for no effect and ±100 for the full control effect; nearly all actives have a fitted effect of over 60% in size
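Potencies derive from concentration-effect curves fitted to normalized luminescence (CellTiter-Glo) of KB-V1 cells treated for 72 h at 37 degrees C in phenol-red-free DMEM containing 10% FBS.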
HT1080-NT tox = kills 2HG-producing HT-1080-NT fibrosarcoma cells; HT-1080-NT fibrosarcoma viability, CellTiter-Glo ATP luminescence, 48 h; Potency, µM (titrated, usually from 46.1 µM), inactives show at the highest dose activity, negative = less viability, actives largely listed as cytotoxic; 360,000 tested, 1.6% active;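 note: NT is the 2HG producing partner of a matched IDH1 knockdown line; 0% = DMSO-treated cells and -100% = media-only wells without cells; nearly all actives have a fitted effect of over 55% in size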
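Read-out is CellTiter-Glo luminescence after 10 minutes at room temperature, following 48 hours' compound treatment of HT-1080-NT cells (750 cells/well, RPMI, 5% FBS, 37 degrees C).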
Active calls of the source: *; [ ] = another dose, or the depositor's remark. Calls come from the whole dose curve; as a rule, active = well fitted curve in the direction sought with a large enough effect; inconclusive = small, poorly fitted or top-dose-only effect, or another doubt; inactive = no such curve, though single readings can be large; an effect the other way counts as inactive or inconclusive. Potency is the fitted concentration of half-maximal effect.

O=C(N/N=C/c1c[nH]c2ccccc12)c1cc(Br)ccc1O was read as MCF10A rereplic 1%, KB-3-1 tox inactive, HT1080 IDH1KD tx -29%, SW480 rerep inconclusive, KB-V1 cytotox inactive and HT1080-NT tox inconclusive.
Screening O=C1C=C(O)CC(c2ccc(Cl)c(Cl)c2)C1 (stereo unspecified) returned MCF10A rereplic 5µM*, KB-3-1 tox inactive, HT1080 IDH1KD tx 4%, SW480 rerep -1%[9.22 µM], KB-V1 cytotox inactive and HT1080-NT tox -3%.
O=C1C=CC2(C=C1)O[C@H](Cc1ccccc1)[C@@H](Cc1ccccc1)O2 was read as MCF10A rereplic inconclusive, KB-3-1 tox inconclusive, HT1080 IDH1KD tx 1.2µM*, SW480 rerep 0.92µM*, KB-V1 cytotox 16µM* and HT1080-NT tox 3.7µM*.
For OC1CN=C2CCCc3c2n(c2ccc(Cl)cc32)C1 (stereo unspecified) the results were MCF10A rereplic inconclusive, KB-3-1 tox inconclusive, HT1080 IDH1KD tx -13%, SW480 rerep 3%, KB-V1 cytotox inactive and HT1080-NT tox -30%.
For Nc1nc(COC(=O)c2ccc3c(c2)OCCO3)nc(Nc2ccccc2)n1 the results were MCF10A rereplic 12%, KB-3-1 tox inactive, HT1080 IDH1KD tx -8%, SW480 rerep -2%, KB-V1 cytotox 21µM* and HT1080-NT tox -7%.
Screening CC(NCc1ccc(-c2ccccc2)cc1)C(O)c1ccccc1 (stereo unspecified) returned MCF10A rereplic 26µM*, KB-3-1 tox inactive, HT1080 IDH1KD tx 15µM*, SW480 rerep 4.1µM*, KB-V1 cytotox inactive and HT1080-NT tox inconclusive.
For Cc1ccc(N2CCN(c3nc4c(S(=O)(=O)c5ccc(C)c(C)c5)nnn4c4ccccc34)CC2)c(C)c1 the results were KB-3-1 tox inactive and KB-V1 cytotox inactive.
`CC1=C(C(=O)Nc2cccnc2)C(c2ccccc2)n2nc(-c3ccc(O)cc3)nc2N1` (stereo unspecified) gave KB-3-1 tox inactive and KB-V1 cytotox inactive.
For Cn1c(=O)c2c(nc(CN3CCN(c4ccccc4)CC3)n2Cc2ccccc2Cl)n(C)c1=O the results were MCF10A rereplic inconclusive, KB-3-1 tox inconclusive, HT1080 IDH1KD tx 0%, SW480 rerep inconclusive, KB-V1 cytotox 8.2µM* and HT1080-NT tox 5%.
`CN1C(=O)C(c2ccccc2[N+](=O)[O-])C(=O)c2ccccc21` (stereo unspecified) gave MCF10A rereplic 6%, KB-3-1 tox inactive, HT1080 IDH1KD tx 11%, SW480 rerep -13%, KB-V1 cytotox inactive and HT1080-NT tox 5%.
For Cc1cccc(C)c1NC(=O)c1cc2sccc2n1Cc1ccc(F)cc1 the results were KB-3-1 tox inactive and KB-V1 cytotox inactive.
For N#C/C(=C\c1cccnc1)C(=O)Nc1cccc2ccccc12 the results were MCF10A rereplic inconclusive, KB-3-1 tox inactive, HT1080 IDH1KD tx 21µM*, SW480 rerep inconclusive, KB-V1 cytotox inactive and HT1080-NT tox inconclusive.
Screening CN1CCN(c2ccc(NC(=O)c3ccc(-c4ccccc4F)o3)cc2)CC1 returned MCF10A rereplic 24%, KB-3-1 tox inactive, HT1080 IDH1KD tx -3%, SW480 rerep 8%, KB-V1 cytotox inconclusive and HT1080-NT tox -1%.
`COc1cccc(/C=N/NC(=O)c2ccc3nc[nH]c3c2)c1O` gave MCF10A rereplic 5%, KB-3-1 tox inactive, HT1080 IDH1KD tx inconclusive, SW480 rerep inconclusive, KB-V1 cytotox inactive and HT1080-NT tox inconclusive.
CC1=C(C#N)C(c2ccccc2)C2=C(N1)c1ccccc1C2=O (stereo unspecified) was read as MCF10A rereplic 1.5µM*, KB-3-1 tox 2.1µM*, HT1080 IDH1KD tx 2%, SW480 rerep 8.2µM*, KB-V1 cytotox 3.3µM* and HT1080-NT tox inconclusive.
Cc1ccc(S(=O)(=O)N(CC(=O)Nc2ccc(F)cc2F)Cc2ccc(F)cc2)cc1 was read as KB-3-1 tox inactive and KB-V1 cytotox inactive.
`CC1Cc2cc(S(=O)(=O)N3CCC(C(=O)N(C)Cc4ccccc4)CC3)ccc2N1C(=O)C1CC1` (stereo unspecified) gave MCF10A rereplic 1%, KB-3-1 tox inactive, HT1080 IDH1KD tx -10%, SW480 rerep 1%, KB-V1 cytotox inactive and HT1080-NT tox -14%.
Screening Cc1cc(N2CCN(Cc3cn(C)nc3-c3ccccc3F)CC2)cc(C)n1 returned MCF10A rereplic 16µM*, KB-3-1 tox 6.5µM*, HT1080 IDH1KD tx inconclusive, SW480 rerep 7.3µM*, KB-V1 cytotox inactive and HT1080-NT tox inconclusive.
Cc1cccc(C)c1C(O)c1ncc(-c2cccc3ccccc23)[nH]1 (stereo unspecified) was read as KB-3-1 tox inactive, HT1080 IDH1KD tx inconclusive, KB-V1 cytotox inactive and HT1080-NT tox inconclusive.
`c1ccc2c(c1)ncn2-c1cncnc1` gave KB-3-1 tox inactive, HT1080 IDH1KD tx 18%, KB-V1 cytotox inactive and HT1080-NT tox 24%.
Screening CC(C)c1ccc(N2C(=O)N(Cc3ccccc3Cl)c3ccccc3S2(=O)=O)cc1 returned KB-3-1 tox inactive and KB-V1 cytotox inactive.
Cc1cccc(CNC(=O)c2ccc(NC(=O)N3CCSc4ccccc43)cc2)c1 was read as KB-3-1 tox inactive and KB-V1 cytotox inactive.
O=C(Nc1ccc(F)cc1)c1ccc(-n2cncn2)c([N+](=O)[O-])c1 was read as MCF10A rereplic 0%, KB-3-1 tox inconclusive, HT1080 IDH1KD tx 1%, SW480 rerep 50%, KB-V1 cytotox 12µM* and HT1080-NT tox -6%.
For O=C(Nc1cccc(-c2cnc3ccccc3n2)c1)c1cccc(NC(=O)c2ccco2)c1 the results were MCF10A rereplic 15µM*, KB-3-1 tox inconclusive, HT1080 IDH1KD tx inconclusive, SW480 rerep 3%, KB-V1 cytotox inconclusive and HT1080-NT tox inconclusive.
Screening C/C(=N\Nc1cc(-c2ccccc2)nc(-c2ccccc2)n1)c1ccc(O)c(C)c1 returned MCF10A rereplic 7.3µM*, KB-3-1 tox inactive, HT1080 IDH1KD tx 23µM*, SW480 rerep inconclusive, KB-V1 cytotox inconclusive and HT1080-NT tox inconclusive.
`COc1ccc(C2SCCN2C(=S)Nc2cccc(Cl)c2)cc1` (stereo unspecified) gave MCF10A rereplic -50%, KB-3-1 tox inconclusive, HT1080 IDH1KD tx -6%, SW480 rerep -7%, KB-V1 cytotox 7.3µM* and HT1080-NT tox -16%.
